In paper PMC4081100, “A DNA-binding-site landscape and regulatory network analysis for NAC transcription factors in Arabidopsis thaliana”:

What was measured:
Test in all cases: universal protein binding microarray (PBM); transcription factors of Arabidopsis thaliana; high values mean tight binding
[1] = biological target: T1, GST-ANAC092(1-176) (Arabidopsis thaliana, UniProt Q9FKA0 1-176); settings: protein: recombinant; tags: GST; chain copies: 2; dsDNA, one strand shown
T1 sequence: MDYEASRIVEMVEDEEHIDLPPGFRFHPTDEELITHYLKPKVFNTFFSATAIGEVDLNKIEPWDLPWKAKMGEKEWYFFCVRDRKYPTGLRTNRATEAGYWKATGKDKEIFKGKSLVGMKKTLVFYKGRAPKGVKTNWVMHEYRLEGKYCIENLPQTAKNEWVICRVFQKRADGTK
In short: (§1)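 Binding is expressed as the normalised enrichment score (E-score). Proteins carrying a GST tag, whether NAC-domain, full-length or DNA-binding-domain forms, were induced in cells, and zinc acetate was added for zinc-finger proteins. After purification on glutathione–Sepharose 4B and quantification by A280 or anti-GST western blot, each was applied in duplicate at 200 to 500 nM final to custom all-10-mer Agilent 4 × 180K arrays made double-stranded by primer extension. Gapped and ungapped 8-mers were scored.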

[2] = biological target: T2, GST-ANAC019 NAC domain (Arabidopsis thaliana, UniProt Q9C932 14-162); settings: protein: recombinant; tags: GST; chain copies: 2; dsDNA, one strand shown
T2 sequence: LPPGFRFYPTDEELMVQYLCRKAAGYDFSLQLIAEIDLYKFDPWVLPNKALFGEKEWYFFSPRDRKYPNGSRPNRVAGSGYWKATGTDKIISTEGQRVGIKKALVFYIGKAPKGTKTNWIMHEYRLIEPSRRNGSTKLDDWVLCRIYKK
In short: as §1

[3] = biological target: T3, GST-ANAC055(1-171) (Arabidopsis thaliana, UniProt Q9LDY8 1-171); settings: protein: recombinant; tags: GST; chain copies: 2; dsDNA, one strand shown
T3 sequence: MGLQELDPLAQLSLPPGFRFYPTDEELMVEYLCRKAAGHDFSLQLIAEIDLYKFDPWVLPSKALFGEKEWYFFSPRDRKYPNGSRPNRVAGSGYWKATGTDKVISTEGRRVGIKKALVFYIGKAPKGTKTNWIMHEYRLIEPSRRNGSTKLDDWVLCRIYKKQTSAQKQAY
In short: as §1

[4] = biological target: T4, GST-ATAF1 NAC domain (Arabidopsis thaliana, UniProt Q39013 7-158); settings: protein: recombinant; tags: GST; chain copies: 2; dsDNA, one strand shown
T4 sequence: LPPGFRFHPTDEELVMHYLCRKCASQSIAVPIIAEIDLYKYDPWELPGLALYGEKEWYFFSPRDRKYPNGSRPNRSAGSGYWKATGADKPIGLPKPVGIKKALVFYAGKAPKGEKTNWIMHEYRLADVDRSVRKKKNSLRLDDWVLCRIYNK
In short: as §1

[5] = biological target: T5, GST-ANAC092(1-285) full length (Arabidopsis thaliana, UniProt Q9FKA0 1-285); settings: protein: recombinant; tags: GST; chain copies: 2; dsDNA, one strand shown
T5 sequence: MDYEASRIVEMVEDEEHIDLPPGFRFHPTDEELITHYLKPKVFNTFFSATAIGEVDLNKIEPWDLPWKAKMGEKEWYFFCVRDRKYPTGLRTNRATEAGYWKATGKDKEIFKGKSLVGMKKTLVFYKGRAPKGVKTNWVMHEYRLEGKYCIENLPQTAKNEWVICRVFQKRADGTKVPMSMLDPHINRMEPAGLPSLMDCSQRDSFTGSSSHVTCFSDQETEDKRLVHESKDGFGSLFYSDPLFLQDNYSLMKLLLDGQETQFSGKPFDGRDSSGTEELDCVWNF
In short: as §1

[6] = biological target: T6, GST-NST2(1-184) (Arabidopsis thaliana, UniProt Q9M274 1-184); settings: protein: recombinant; tags: GST; chain copies: 2; dsDNA, one strand shown
T6 sequence: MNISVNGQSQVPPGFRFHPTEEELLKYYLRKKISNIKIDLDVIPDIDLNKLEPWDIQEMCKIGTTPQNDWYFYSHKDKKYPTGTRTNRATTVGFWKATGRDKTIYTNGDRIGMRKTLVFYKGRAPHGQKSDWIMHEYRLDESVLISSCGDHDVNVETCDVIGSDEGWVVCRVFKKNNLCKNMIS
In short: as §1

[7] = biological target: T7, GST-SND1(1-203) (Arabidopsis thaliana, UniProt Q9LPI7 1-203); settings: protein: recombinant; tags: GST; chain copies: 2; dsDNA, one strand shown
T7 sequence: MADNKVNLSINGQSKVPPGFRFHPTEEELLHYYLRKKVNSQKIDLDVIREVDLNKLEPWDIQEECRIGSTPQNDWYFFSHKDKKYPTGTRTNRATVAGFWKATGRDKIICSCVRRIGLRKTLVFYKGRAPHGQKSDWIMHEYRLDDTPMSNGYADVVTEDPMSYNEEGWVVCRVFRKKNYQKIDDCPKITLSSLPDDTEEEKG
In short: as §1

[8] = biological target: T8, GST-NTL8 NAC domain (Arabidopsis thaliana, UniProt Q9XIN7 14-156); settings: protein: recombinant; tags: GST; chain copies: 2; dsDNA, one strand shown
T8 sequence: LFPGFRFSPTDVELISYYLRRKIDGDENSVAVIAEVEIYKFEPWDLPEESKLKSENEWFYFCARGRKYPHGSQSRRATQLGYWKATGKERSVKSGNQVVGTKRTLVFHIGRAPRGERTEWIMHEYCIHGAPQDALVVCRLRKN
In short: as §1

[9] = biological target: T9, GST-NAP(1-166) (Arabidopsis thaliana, UniProt O49255 1-166); settings: protein: recombinant; tags: GST; chain copies: 2; dsDNA, one strand shown
T9 sequence: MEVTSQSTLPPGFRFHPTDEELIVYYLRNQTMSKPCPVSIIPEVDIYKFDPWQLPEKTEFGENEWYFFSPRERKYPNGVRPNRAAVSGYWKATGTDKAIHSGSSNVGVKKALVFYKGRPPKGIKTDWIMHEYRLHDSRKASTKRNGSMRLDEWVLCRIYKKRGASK
In short: as §1

[10] = biological target: GST-NTL6(1-168) (Arabidopsis thaliana, UniProt Q9SCK6 1-168); settings: protein: recombinant; tags: GST; chain copies: 2; dsDNA, one strand shown
Chain of GST-NTL6(1-168) (Q9SCK6 1-168): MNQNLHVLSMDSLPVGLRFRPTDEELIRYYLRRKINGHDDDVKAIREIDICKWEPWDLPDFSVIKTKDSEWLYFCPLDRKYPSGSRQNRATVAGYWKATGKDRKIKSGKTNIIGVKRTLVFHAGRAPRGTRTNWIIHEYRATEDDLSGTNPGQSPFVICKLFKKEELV
In short: as §1

[11] = biological target: T10, GST-VND3 NAC domain (Arabidopsis thaliana, UniProt Q9FH59 12-162); settings: protein: recombinant; tags: GST; chain copies: 2; dsDNA, one strand shown
T10 sequence: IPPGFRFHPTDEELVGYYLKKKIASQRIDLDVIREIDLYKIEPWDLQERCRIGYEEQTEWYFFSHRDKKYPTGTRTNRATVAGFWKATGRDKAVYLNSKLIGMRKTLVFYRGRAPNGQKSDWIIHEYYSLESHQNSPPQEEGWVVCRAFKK
In short: as §1

[12] = biological target: T11, GST-VND7 NAC domain (Arabidopsis thaliana, UniProt Q9C8W9 9-158); settings: protein: recombinant; tags: GST; chain copies: 2; dsDNA, one strand shown
T11 sequence: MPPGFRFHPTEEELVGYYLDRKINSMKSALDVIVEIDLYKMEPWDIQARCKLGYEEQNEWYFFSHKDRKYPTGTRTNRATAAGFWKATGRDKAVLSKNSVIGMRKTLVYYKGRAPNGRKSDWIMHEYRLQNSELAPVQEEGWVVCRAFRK
In short: as §1

[13] = biological target: GST-WRKY1(266-371) (Arabidopsis thaliana, UniProt Q9SI37 266-371); settings: protein: recombinant; tags: GST; dsDNA, one strand shown
Chain of GST-WRKY1(266-371) (Q9SI37 266-371): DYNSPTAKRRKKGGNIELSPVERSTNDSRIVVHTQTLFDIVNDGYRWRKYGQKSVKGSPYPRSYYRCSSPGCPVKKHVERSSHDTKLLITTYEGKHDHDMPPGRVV
In short: as §1

## CACACGCC
[1]
  binding signal: 0.396 E-score
[2]
  binding signal: 0.207 E-score
[3]
  binding signal: 0.124 E-score
[4]
  binding signal: 0.145 E-score
[5]
  binding signal: 0.428 E-score
[6]
  binding signal: 0.134 E-score
[7]
  binding signal: 0.119 E-score

## GCACTCAA
[1]
  binding signal: 0.391 E-score
[4]
  binding signal: 0.0807 E-score
[5]
  binding signal: 0.426 E-score
[6]
  binding signal: 0.196 E-score
[8]
  binding signal: 0.0643 E-score
[7]
  binding signal: 0.263 E-score

## GCACGCGA
[1]
  binding signal: 0.287 E-score
[5]
  binding signal: 0.429 E-score
[6]
  binding signal: 0.191 E-score
[7]
  binding signal: 0.286 E-score

## CACGCTAG
[1]
  binding signal: 0.389 E-score
[2]
  binding signal: 0.115 E-score
[3]
  binding signal: 0.101 E-score
[5]
  binding signal: 0.426 E-score
[9]
  binding signal: 0.0849 E-score
[6]
  binding signal: 0.156 E-score
[7]
  binding signal: 0.218 E-score

## CTACGCGA
[5]
  binding signal: 0.177 E-score
[6]
  binding signal: 0.0539 E-score
[7]
  binding signal: 0.417 E-score

## GGAGGGAA
[10]
  binding signal: 0.0867 E-score
[2]
  binding signal: 0.104 E-score
[9]
  binding signal: 0.074 E-score
[8]
  binding signal: 0.421 E-score
[7]
  binding signal: 0.0554 E-score

## GCTAAGCA
[10]
  binding signal: 0.411 E-score
[6]
  binding signal: 0.0614 E-score
[7]
  binding signal: 0.155 E-score

## ACCTTACC
[10]
  binding signal: 0.306 E-score
[4]
  binding signal: 0.0631 E-score
[5]
  binding signal: 0.111 E-score
[8]
  binding signal: 0.417 E-score
[7]
  binding signal: 0.152 E-score

## AGGAAACC
[10]
  binding signal: 0.0999 E-score
[5]
  binding signal: 0.13 E-score
[8]
  binding signal: 0.482 E-score
[7]
  binding signal: 0.0696 E-score

## ACACGACT
[1]
  binding signal: 0.104 E-score
[2]
  binding signal: 0.411 E-score
[3]
  binding signal: 0.364 E-score
[4]
  binding signal: 0.336 E-score
[5]
  binding signal: 0.171 E-score
[9]
  binding signal: 0.179 E-score
[6]
  binding signal: 0.19 E-score
[11]
  binding signal: 0.309 E-score
[12]
  binding signal: 0.265 E-score
[13]
  binding signal: 0.312 E-score

## ATTGACCA
[1]
  binding signal: 0.0698 E-score
[3]
  binding signal: 0.072 E-score
[4]
  binding signal: 0.107 E-score
[5]
  binding signal: 0.0788 E-score
[8]
  binding signal: 0.163 E-score
[11]
  binding signal: 0.129 E-score
[12]
  binding signal: 0.0794 E-score
[13]
  binding signal: 0.482 E-score

## ATCGCGTG
[1]
  binding signal: 0.382 E-score
[5]
  binding signal: 0.441 E-score
[6]
  binding signal: 0.135 E-score
[7]
  binding signal: 0.266 E-score

## ATTGGTCA
[1]
  binding signal: 0.0884 E-score
[5]
  binding signal: 0.105 E-score
[11]
  binding signal: 0.0748 E-score
[13]
  binding signal: 0.454 E-score

## AAAGTCGT
[2]
  binding signal: 0.29 E-score
[3]
  binding signal: 0.271 E-score
[4]
  binding signal: 0.258 E-score
[9]
  binding signal: 0.132 E-score
[6]
  binding signal: 0.13 E-score
[11]
  binding signal: 0.145 E-score
[12]
  binding signal: 0.176 E-score
[13]
  binding signal: 0.429 E-score

## AGTCAACT
[2]
  binding signal: 0.183 E-score
[4]
  binding signal: 0.0655 E-score
[11]
  binding signal: 0.0667 E-score
[12]
  binding signal: 0.0783 E-score
[13]
  binding signal: 0.486 E-score

## AAGTCTTC
[10]
  binding signal: 0.204 E-score
[2]
  binding signal: 0.052 E-score
[3]
  binding signal: 0.0748 E-score
[4]
  binding signal: 0.0685 E-score
[8]
  binding signal: 0.0771 E-score
[11]
  binding signal: 0.123 E-score
[12]
  binding signal: 0.0783 E-score
[13]
  binding signal: 0.429 E-score

## TCTGGTCA
[11]
  binding signal: 0.059 E-score
[13]
  binding signal: 0.455 E-score

## TGGTCAAA
[1]
  binding signal: 0.0858 E-score
[4]
  binding signal: 0.062 E-score
[5]
  binding signal: 0.0538 E-score
[11]
  binding signal: 0.118 E-score
[13]
  binding signal: 0.491 E-score

## AGGTCAAA
[10]
  binding signal: 0.0901 E-score
[3]
  binding signal: 0.0973 E-score
[4]
  binding signal: 0.0548 E-score
[11]
  binding signal: 0.062 E-score
[12]
  binding signal: 0.0735 E-score
[13]
  binding signal: 0.482 E-score

## CCACGGAA
[1]
  binding signal: 0.219 E-score
[10]
  binding signal: 0.117 E-score
[2]
  binding signal: 0.427 E-score
[3]
  binding signal: 0.326 E-score
[4]
  binding signal: 0.211 E-score
[5]
  binding signal: 0.244 E-score
[9]
  binding signal: 0.149 E-score
[6]
  binding signal: 0.123 E-score
[8]
  binding signal: 0.107 E-score
[11]
  binding signal: 0.343 E-score
[12]
  binding signal: 0.316 E-score

## GTTGGTCA
[3]
  binding signal: 0.182 E-score
[4]
  binding signal: 0.131 E-score
[9]
  binding signal: 0.117 E-score
[11]
  binding signal: 0.0931 E-score
[12]
  binding signal: 0.0967 E-score
[13]
  binding signal: 0.448 E-score

## GGATTGAC
[1]
  binding signal: 0.0627 E-score
[10]
  binding signal: 0.0579 E-score
[2]
  binding signal: 0.102 E-score
[3]
  binding signal: 0.0598 E-score
[9]
  binding signal: 0.0556 E-score
[6]
  binding signal: 0.12 E-score
[11]
  binding signal: 0.094 E-score
[13]
  binding signal: 0.459 E-score

## GCACGGTA
[1]
  binding signal: 0.375 E-score
[2]
  binding signal: 0.2 E-score
[3]
  binding signal: 0.189 E-score
[4]
  binding signal: 0.134 E-score
[5]
  binding signal: 0.408 E-score
[9]
  binding signal: 0.102 E-score
[11]
  binding signal: 0.124 E-score
[12]
  binding signal: 0.122 E-score
